Reference: the supplement of paper PMC12494721
Counter-ions that a name gives are not always drawn.

Tests used:
Details in all cases: incubation time: 27 h, anaerobic, 37 °C;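 for the amine columns active = adjusted P below 0.05 in both replicates with a change the same way and a mean fold change under 0.8 or over 1.25; inactive = the rest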
[1] = system: Clostridium sporogenes DSM 1664; experiment: growth (OD595) fold change vs plate DMSO controls (fold change (ratio)); higher = more growth
Procedure, shortened: (§1)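 Growth is the fold change relative to the median of plate DMSO controls. Readings came from anaerobic mGAM cultures in 96-well plates grown for 27 h at 37 °C and read at 595 nm. They were blank-subtracted, corrected for compound background with 20 µM compound solutions in water, and converted to OD with a calibration factor of 5. Values are means of 2 biological replicates, and fold changes above 1.5 were set to NA.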

Escherichia coli IAI1 [2] = experiment: as above
Procedure, shortened: as §1

[3] = system: Klebsiella aerogenes DSM 30053; experiment: as above
Procedure, shortened: as §1

[4] = system: Ruminococcus gnavus DSM 108212; experiment: as above
Procedure, shortened: as §1

[5] = system: Klebsiella aerogenes DSM 30053; experiment: fold change of Histamine concentration vs plate DMSO controls (fold change (ratio)); higher = more amine produced, active = hit call of the paper (significant change in both replicates, either direction)
Procedure, shortened: (§2)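 Amine values are fold changes relative to DMSO-only wells on the same plate. They derive from 27 h, 37 °C anaerobic mGAM cultures of four gut bacterial strains in 80 µL wells, dosed at 20 µM final, or 50 µM final for sweeteners. Extraction of the whole culture, LC–triple-quadrupole MS in dynamic MRM mode, external calibration curves and within-batch drift correction were used, with 2 biological replicates averaged.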

[6] = system: Clostridium sporogenes DSM 1664; experiment: fold change of Tryptamine concentration vs plate DMSO controls (fold change (ratio)); higher = more amine produced, active = hit call of the paper (significant change in both replicates, either direction)
Procedure, shortened: as §2

[7] = system: Ruminococcus gnavus DSM 108212; experiment: as above
Procedure, shortened: as §2

Escherichia coli IAI1 [8] = experiment: fold change of Putrescine concentration vs plate DMSO controls (fold change (ratio)); higher = more amine produced, active = hit call of the paper (significant change in both replicates, either direction)
Procedure, shortened: as §2

[9] = system: Klebsiella aerogenes DSM 30053; experiment: as above
Procedure, shortened: as §2

Escherichia coli IAI1 [10] = experiment: fold change of Cadaverine concentration vs plate DMSO controls (fold change (ratio)); higher = more amine produced, active = hit call of the paper (significant change in both replicates, either direction)
Procedure, shortened: as §2

[11] = system: Klebsiella aerogenes DSM 30053; experiment: as above
Procedure, shortened: as §2

[12] = system: Ruminococcus gnavus DSM 108212; experiment: fold change of 2-Phenylethylamine concentration vs plate DMSO controls (fold change (ratio)); higher = more amine produced, active = hit call of the paper (significant change in both replicates, either direction)
Procedure, shortened: as §2

| SMILES | growth [1] | growth (Escherichia coli IAI1 [2]) | growth [3] | growth [4] | fold change of Histamine concentration [5] | fold change of Tryptamine concentration [6] | fold change of Tryptamine concentration [7] | fold change of Putrescine concentration (Escherichia coli IAI1 [8]) | fold change of Putrescine concentration [9] | fold change of Cadaverine concentration (Escherichia coli IAI1 [10]) | fold change of Cadaverine concentration [11] | fold change of 2-Phenylethylamine concentration [12] |
| --- | --- | --- | --- | --- | --- | --- | --- | --- | --- | --- | --- | --- |
| C=C1[C@H](CO)[C@@H](O)C[C@@H]1n1cnc2c(=O)[nH]c(N)nc21 [Entecavir] (20 µM) | 0.907 | 0.934 | 1.04 | 1.04 | 0.969 (inactive) | 0.982 (inactive) | 0.999 (inactive) | 0.972 (inactive) | 1 (inactive) | 1.04 (inactive) | 0.985 (inactive) | 0.98 (inactive) |
| CCCCN(CCCC)CCCOC(=O)c1ccc(N)cc1 [Butacaine] (20 µM) | 1.11 | 1.03 | 1.02 | 1 | 1.03 (inactive) | 0.973 (inactive) | 0.951 (inactive) | 0.955 (inactive) | 1.01 (inactive) | 1.02 (inactive) | 1 (inactive) | 0.913 (inactive) |
| CC(C)C(=O)Nc1ccc([N+](=O)[O-])c(C(F)(F)F)c1 [Flutamide] (20 µM) | 0.955 | 1 | 0.938 | 1.32 | 1.02 (inactive) | 0.961 (inactive) | 1 (inactive) | 0.977 (inactive) | 1.01 (inactive) | 0.982 (inactive) | 0.981 (inactive) | 1.02 (inactive) |
| CC(C)c1cc2c(cc1S(=O)(=O)O)[C@@]1(C)CCC[C@@](C)(C(=O)O)[C@@H]1CC2 [Ecabet sodium] (20 µM) | 1.16 | 1 | 1.01 | 0.982 | 0.974 (inactive) | 0.972 (inactive) | 1.01 (inactive) | 0.955 (inactive) | 1 (inactive) | 1.01 (inactive) | 0.991 (inactive) | 0.995 (inactive) |
| CCCSc1ccc2[nH]c(NC(=O)OC)nc2c1 [Albendazole] (20 µM) | 0.989 | 1.01 | 1.05 | 0.661 | 1.09 (inactive) | 0.961 (inactive) | 1.07 (inactive) | 1.01 (inactive) | 1.02 (inactive) | 0.982 (inactive) | 1.01 (inactive) | 1.13 (inactive) |
| C#C[C@]1(OC(C)=O)CC[C@H]2[C@@H]3CCC4=C[C@@H](OC(C)=O)CC[C@@H]4[C@H]3CC[C@@]21C [Ethynodiol diacetate] (20 µM) | 0.766 | 0.814 | 1.02 | 1.14 | 0.897 (inactive) | 0.966 (inactive) | 1.01 (inactive) | 0.894 (inactive) | 1 (inactive) | 1.09 (inactive) | 1.02 (inactive) | 1.02 (inactive) |
| Cc1cc(N)c2ccccc2[n+]1CCCCCCCCCC[n+]1c(C)cc(N)c2ccccc21 [Dequalinium dichloride] (20 µM) | 0.993 | 0.99 | 1.11 | 0.565 | 0.873 (inactive) | 0.951 (inactive) | 0.896 (inactive) | 0.933 (inactive) | 1 (inactive) | 0.968 (inactive) | 1.01 (inactive) | 0.921 (inactive) |
| CCc1oc2ccccc2c1C(=O)c1ccc(O)cc1 [Benzarone] (20 µM) | 1 | 1.1 | 1.09 | 1.11 | 0.967 (inactive) | 0.933 (inactive) | 0.934 (inactive) | 1.06 (inactive) | 1 (inactive) | 1.01 (inactive) | 1.02 (inactive) | 0.956 (inactive) |
| CN1CCCC(CC2c3ccccc3Sc3ccccc32)C1 (centres undefined) [Metixene hydrochloride] (20 µM) | 1.02 | 0.988 | 1.02 | 1.25 | 0.998 (inactive) | 1.06 (inactive) | 0.807 (inactive) | 0.956 (inactive) | 1.02 (inactive) | 0.999 (inactive) | 1.01 (inactive) | 0.88 (inactive) |
| CCCCOc1ccc(C(=O)CCN2CCCCC2)cc1 [Dyclonine hydrochloride] (20 µM) | 1.17 | 0.992 | 0.966 | 1.22 | 1 (inactive) | 0.989 (inactive) | 0.947 (inactive) | 0.989 (inactive) | 0.995 (inactive) | 0.995 (inactive) | 0.984 (inactive) | 0.936 (inactive) |
| CN1CCC(=C2c3ccccc3C=Cc3ccccc32)CC1 [Cyproheptadine hydrochloride] (20 µM) | 0.683 | 1.01 | 0.98 | 1.15 | 1.03 (inactive) | 1.18 (inactive) | 0.98 (inactive) | 0.969 (inactive) | 0.996 (inactive) | 0.973 (inactive) | 0.999 (inactive) | 1 (inactive) |
| CC(=O)Oc1cccc2c1C(=O)c1c(OC(C)=O)cc(C(=O)O)cc1C2=O [Diacerein] (20 µM) | 0.926 | 0.994 | 0.96 | 0.904 | 0.952 (inactive) | 1.02 (inactive) | 0.905 (inactive) | 1.08 (inactive) | 0.956 (inactive) | 1.02 (inactive) | 1 (inactive) | 0.916 (inactive) |
| CC(C)(S)C(N)C(=O)O (racemic) [D,L-Penicillamine] (20 µM) | 1.05 | 1.08 | 1.02 | 0.873 | 0.909 (inactive) | 0.993 (inactive) | 0.968 (inactive) | 0.99 (inactive) | 0.954 (inactive) | 1 (inactive) | 0.974 (inactive) | 0.956 (inactive) |
| CC1CS(=O)(=O)CCN1/N=C/c1ccc([N+](=O)[O-])o1 (centres undefined) [Nifurtimox] (20 µM) | 1.13 | 1.03 | 0.924 | 1.04 | 0.593 (active) | 0.895 (inactive) | 0.971 (inactive) | 0.949 (inactive) | 0.949 (inactive) | 0.974 (inactive) | 0.998 (inactive) | 1.03 (inactive) |
| CN1C(C(=O)Nc2ccccn2)=C(O)c2ccccc2S1(=O)=O [Piroxicam] (20 µM) | 1.07 | 1.03 | 1.02 | 1.05 | 0.953 (inactive) | 1.09 (inactive) | 0.99 (inactive) | 1.03 (inactive) | 0.99 (inactive) | 1.02 (inactive) | 1.04 (inactive) | 0.999 (inactive) |
| CC1COc2ccccc2N1C(=O)C(Cl)Cl (centres undefined) (20 µM) | 0.957 | 1.02 | 1.02 | 0.965 | 1.02 (inactive) | 1.02 (inactive) | 1.06 (inactive) | 0.986 (inactive) | 0.941 (inactive) | 1.04 (inactive) | 1.05 (inactive) | 1.11 (inactive) |
| CC(C)(C)NCC(O)COc1cccc2c1CCC(=O)N2 (centres undefined) [Carteolol hydrochloride] (20 µM) | 0.96 | 1.01 | 0.997 | 0.895 | 0.987 (inactive) | 0.985 (inactive) | 1.01 (inactive) | 1.01 (inactive) | 0.982 (inactive) | 1 (inactive) | 0.996 (inactive) | 0.982 (inactive) |
| CC(=O)c1cc2cccc(OCC(O)CNC(C)C)c2o1 (centres undefined) [Befunolol] (20 µM) | 0.992 | 1.1 | 0.953 | 0.98 | 1.07 (inactive) | 1.06 (inactive) | 1.02 (inactive) | 1.06 (inactive) | 0.972 (inactive) | 0.997 (inactive) | 0.995 (inactive) | 1.06 (inactive) |
| CCOC(=O)/C=C(C)/C=C/C=C(C)/C=C/c1c(C)cc(OC)c(C)c1C [Etretinate] (20 µM) | 1.04 | 0.971 | 0.965 | 0.927 | 1.09 (inactive) | 1.02 (inactive) | 1.03 (inactive) | 0.998 (inactive) | 1.02 (inactive) | 1 (inactive) | 0.983 (inactive) | 1.04 (inactive) |
| Cc1ccc(S(=O)(=O)NC(=O)NN2CC3CCCC3C2)cc1 (centres undefined) [Gliclazide] (20 µM) | 1.15 | 1.06 | 0.986 | 0.999 | 1.04 (inactive) | 1.06 (inactive) | 1.12 (inactive) | 0.995 (inactive) | 1 (inactive) | 0.883 (inactive) | 1 (inactive) | 1.12 (inactive) |
| CC(C)(CO)[C@@H](O)C(=O)NCCCO [(D)-Panthenol] (20 µM) | 0.885 | 0.982 | 1.05 | 1.15 | 1.02 (inactive) | 0.993 (inactive) | 0.956 (inactive) | 0.964 (inactive) | 1.01 (inactive) | 1 (inactive) | 0.996 (inactive) | 0.999 (inactive) |
| CC(C)c1c(C(=O)Nc2ccccc2)c(-c2ccccc2)c(-c2ccc(F)cc2)n1CC[C@@H](O)C[C@@H](O)CC(=O)O [Atorvastatin] (20 µM) | 1.02 | 1.03 | 1 | 1.28 | 1.15 (inactive) | 1.01 (inactive) | 1 (inactive) | 1.01 (inactive) | 1.02 (inactive) | 0.984 (inactive) | 0.998 (inactive) | 1.02 (inactive) |
